Measured values as given in the supplement of paper PMC6555819.

Assays:
Assay in all cases: PBM binding z-score (relative to random genomic background probes); higher = stronger binding; sequences stand for … in GC…GCGATTGACAGCGTAGAATGAAGG
[1] = test system: RARb homodimer (NR concentration 270 nM)
Summary of the method: (§1)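 Regression normalization was applied to scanned fluorescence from custom Agilent 4×180K protein-binding microarrays. Before scanning, arrays were incubated 1 h with ligand-free nuclear receptor dimers, and binding was detected with antibodies against each partner (one per run). Binding z-scores use the random background probes as reference.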

[2] = test system: RARg:RXRa (NR concentration 270 nM, RXRa partner concentration 90 nM)
Summary of the method: as §1

[3] = test system: RARg homodimer (NR concentration 270 nM)
Summary of the method: as §1

[4] = test system: RXRa DBDmut IVT, anti-RXR (DBD mutation: RXRa K156A/R161A, NR concentration 90 nM)
Summary of the method: as §1

[5] = test system: RXRa homodimer (NR concentration 180 nM)
Summary of the method: as §1

[6] = test system: THRa:RXRa (NR concentration 90 nM, RXRa partner concentration 90 nM)
Summary of the method: as §1

[7] = test system: THRa homodimer (NR concentration 90 nM)
Summary of the method: as §1

[8] = test system: VDR homodimer (NR concentration 270 nM)
Summary of the method: as §1

| Sequence | PBM binding z-score [1] | PBM binding z-score [2] | PBM binding z-score [3] | PBM binding z-score [4] | PBM binding z-score [5] | PBM binding z-score [6] | PBM binding z-score [7] | PBM binding z-score [8] |
| --- | --- | --- | --- | --- | --- | --- | --- | --- |
| TCATATAGGTACTACAGGTGAAAGTCGGCATCTA | 0.25 | 0.654 | 0.428 | 1.33 | 0.935 | 0.692 | -0.00751 | 0.023 |
| ATATGCAGGTTAAGGGTCATTCAGGTTGGTTCGC | 3.97 | 4.66 | 3.52 | 2.24 | 6.59 | 3.64 | 1.26 | 4.45 |
| GCGTACGGGTCAAAGGTTATAGCATGAATAGAAT | 3.14 | 6.99 | 4.57 | 1.83 | 9.61 | 3.78 | -0.479 | 1.08 |
| ACAGACAGGTGATGAAGGTAACTCGGGCTATCAT | 0.556 | 0.166 | 0.396 | -0.159 | 0.351 | 0.765 | 0.0589 | -0.217 |
| AGAATGAGGTAAAGATCAGGGAAACAGAATACAT | 0.102 | 0.258 | 0.491 | -0.375 | 0.406 | 1.79 | 0.604 | -0.343 |
| TCTGCTAGGTCAACGATGGTCAGCTAGTCTGCTA | 3.54 | 3.9 | 4.61 | 0.638 | 2.5 | 3.16 | 0.617 | -0.544 |
| GCGGCTGGGGCAAAGCAGGTTACCATAAGGTTGG | 1.19 | 0.368 | 0.921 | -0.596 | 0.116 | 3.18 | 0.108 | -0.402 |
| AGAGACAGGTGAGTGAAGGTAACTCAGCTGGACG | 0.498 | 0.327 | 0.547 | -0.787 | 0.592 | 1.75 | 0.04 | -0.14 |
| GCTAGCAGGCCATTTGAGTCACTCAATGACGGGC | -0.381 | -0.0759 | 0.0765 | -0.0136 | -0.11 | 0.249 | -1.02 | -0.525 |
| GCTTACGCGTCAAAGGTTATAGCATGAATAGAAT | 0.965 | 1.43 | 0.64 | 0.189 | 3.35 | 1.65 | -0.774 | -0.203 |
| TATACAGCGTCAAAGGCCAGAGTACGAATGTCGA | 0.415 | 0.284 | 0.525 | -1.06 | 0.258 | -0.433 | -1.11 | -0.0431 |
| CCTGCTAGGTCATGGTCAGCTATTCTACAGTATG | 3.14 | 3.88 | 4.48 | 2.05 | 2.65 | 2.93 | 1.28 | 0.248 |
| AACTCTAGGTAAAGATAGTTCAGTGAATGCAAAT | 1.06 | 0.458 | 0.642 | 0.162 | 0.119 | 0.754 | -0.108 | 0.243 |
| CCGACAGGGGCAAAGGTTACCATACTCAGTACGA | 2.32 | 3.95 | 2.17 | 1.26 | 5.03 | 2.17 | -0.142 | 0.724 |
| GCGACTGGGGCAAAGCAGGTTACCGTAAGGTTGG | 1.14 | 0.477 | 0.183 | -0.47 | 0.234 | 3.15 | -0.142 | -0.434 |
| ATACCAACGTGATCGTGAGGTCGTTGATACTAAC | 0.904 | 0.317 | 0.269 | 0.532 | 0.915 | 2.36 | 1.73 | 2.32 |
| ACTAGTTGGTCAGCTGAGGTCAGACACAATTCGG | 3.88 | 2.85 | 3.57 | 0.548 | 2.51 | 4.56 | 3.42 | 1.76 |
| ATATGTAGGTTACATCCGGGACATTCAGGCTATG | 0.852 | 1.56 | 1.27 | 0.669 | 1.27 | 2.66 | 1.46 | 0.967 |
| ACTATTAGTTGATACGAGGGCAACCGATAGGTTG | 1.59 | 1.03 | 0.921 | 1.04 | 0.536 | 2.55 | 0.673 | 0.979 |
| TAGCCTAGGTAATTCAGGGGCCAGTATAGAAAGC | 0.306 | 0.386 | -0.0521 | -0.687 | -0.137 | 0.54 | -0.13 | -0.354 |
| CGAACTAGGTCAGAACAGGACAGTCAAGGATGAT | 2.26 | 2.65 | 3.09 | 0.873 | 1.35 | 3.42 | 0.288 | 0.29 |
| CCTGCTAGGTCAATGGTCAGATAAAGCAGCTCGC | 2.54 | 3.8 | 4.61 | 1.55 | 2.45 | 2.12 | 0.626 | 0.232 |
| CCTAGCAGGCCAGGGTCACTCCAGCATTTCGCTT | 2.7 | 2.61 | 2.18 | 0.578 | 2.86 | 2.61 | 1.02 | 1.64 |
| AGTCAAACTTCATCTAGGTAACGTAAGATATGCT | -0.47 | -0.19 | 0.544 | 0.281 | 0.109 | 0.484 | 0.329 | -0.372 |
| CCTATTAGTTGACCCTAAGGGCAACCGAAGCTCG | 3.48 | 4.12 | 2.5 | 0.762 | 5.73 | 4.02 | 3.25 | 1.72 |
| CCTACTGGGCCATTCAGAGGTCATTAATCATATG | 3.81 | 4.21 | 2.91 | 0.793 | 3.48 | 3.13 | 1.35 | 3.11 |
| CGTCCAAGGTCCGAGAGGTCAGTGAATGCCGAGT | 3.86 | 3.1 | 3.53 | 1.19 | 2.4 | 2.67 | 1.18 | 2.95 |
| TCCAGTAGGTTAGTCGGGGCATTCAGCCAACATA | 0.924 | 0.125 | 0.158 | 1.18 | 0.345 | 1.19 | 0.383 | 0.673 |
